This is one part of a sample in which hits are shown more often than they occur.
ST2 inh – inhibitors of human ST2 (IL1RL1) binding to IL-33; AlphaLISA ST2-Fc/biotin-IL-33 interaction, 1 h; inhibition, % for hits at 17 µM; 78,000 tested, 2.3% active; Q01638; AID 1259354; in the data active = inhibition above about 30%
Target sequence (Q01638 whole entry, looked up): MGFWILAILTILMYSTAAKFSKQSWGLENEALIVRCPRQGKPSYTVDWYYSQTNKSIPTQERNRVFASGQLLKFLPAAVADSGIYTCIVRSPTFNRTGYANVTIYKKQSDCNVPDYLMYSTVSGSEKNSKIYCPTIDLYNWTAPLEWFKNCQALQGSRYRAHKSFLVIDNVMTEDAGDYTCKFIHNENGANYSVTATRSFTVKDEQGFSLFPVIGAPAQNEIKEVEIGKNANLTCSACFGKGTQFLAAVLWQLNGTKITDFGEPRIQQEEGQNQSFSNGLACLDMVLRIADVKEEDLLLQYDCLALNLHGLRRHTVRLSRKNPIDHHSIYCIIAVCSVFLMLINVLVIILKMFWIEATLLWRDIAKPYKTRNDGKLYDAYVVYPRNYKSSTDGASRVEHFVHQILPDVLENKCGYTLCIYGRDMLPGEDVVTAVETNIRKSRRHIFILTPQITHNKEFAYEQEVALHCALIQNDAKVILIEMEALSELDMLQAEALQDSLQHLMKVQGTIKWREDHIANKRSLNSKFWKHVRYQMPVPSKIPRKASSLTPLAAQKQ
* = called active by the depositor; i = inactive; ! = not active in a repeat.

SMILES | ST2 inh
COC(=O)c1c(NC(=O)c2ccc(F)cc2)sc2c1CCN(C(C)C)C2 | i
C=CCNC(=O)c1cc2c(=O)n3cccc(C)c3nc2n(CCCn2ccnc2)c1=N | 31%*
Cc1c(Cl)cccc1N1C(=O)CSC1c1ccc([N+](=O)[O-])cc1 (stereo not given) | i
CCCn1cc(C(=O)N(C)CC2CCCCO2)c(C)n1 (stereo not given) | i
C[C@@H]1CC[C@]2(C(=O)O[C@@H]3O[C@H](CO)[C@@H](O)[C@H](O)[C@H]3O)CC[C@]3(C)C(=CCC4[C@@]5(C)C[C@@H](O)[C@H](O)C(C)(C)C5CC[C@]43C)C2[C@]1(C)O (stereo not given in full) | i
Cc1cccn2c(=O)c3cc(C(=O)Nc4ccccc4F)sc3nc12 | 35%*
O=C(Nc1c2c(nc3ccccc13)CCCC2)c1ccccc1Cl | i
CCOc1cc(/C=C2/NC(=O)NC2=O)c(Br)cc1O | i
COC(=O)[C@@H]1CN(C(=O)c2cccc(F)c2)CCN1C(=O)c1cccnc1 | i
O=C(O)C1CCCCC1C(=O)Nc1ccc(Cl)c(Cl)c1 (stereo not given) | i
O=C1[C@H]2[C@@H](C(=O)N1c1ccc(Cl)cc1)[C@@]1(CO)C=C[C@H]2O1 | i
Cc1ccc(N=Cc2nc(-c3ccccc3)oc2O)c(Br)c1 | i
CCCOC(=O)C1=C(C)NC2=C(C(=O)C(C(=O)OC)C(C)C2)C1c1ccc(OCC)cc1 (stereo not given) | i
COc1cc(/C=C2\C(=O)N(c3ccc(Cl)c(C(=O)O)c3)N=C2C)c([N+](=O)[O-])cc1OC | 64%*
Cn1c(=O)cc2c3c(c(N4CCCCC4)ccc31)C(=O)c1ccccc1-2 | 44%*
CC(C)Cn1cc(C(=O)NC2CCCCC2)c2c3ccccc3n(C)c2c1=O | 36%*
COc1ccc(OC)c(C2C=C(Nc3ccccc3)C(=O)N2c2ccccc2)c1 (stereo not given) | i
Cc1ccc(-n2c(=O)n(Cc3ccccc3)c3c(C(N)=O)nc(-c4ccccc4C)nc32)cc1C | i
Cc1c(CN2CCC(CNS(=O)(=O)C3CC3)C2)oc2ccccc12 (stereo not given) | i
COc1ccc2nc(C)cc(Nc3ccccc3OC)c2c1 | i
Cc1ccc(-n2c(SC(C)c3ccccc3)nc3c(c2=O)SCC3)cc1 (stereo not given) | 31%*!
Cc1ccc(/C=C2/Sc3ccccc3N(CC(=O)NCc3ccccn3)C2=O)cc1 | 32%*
Nc1ccc(-c2nc3cc(-c4ccccc4)ccc3o2)cc1 | i
O=C(O)CN1C(=O)S/C(=C\c2ccco2)C1=O | 74%*
C#CCOc1c(Cl)cc(C=O)cc1OCC | i
SMILES | ST2 inh
O=[N+]([O-])C([N+](=O)[O-])=S(c1ccccc1)c1ccccc1 | i
CCn1c(C2CCN(C(=O)c3nc4c(C)cccn4c3F)CC2)n[nH]c1=O | i
Cc1cccc(OC2CN(C(=O)CCCS(N)(=O)=O)C2)c1 | i
CC(C)(O)C#Cc1cccc(C(=O)N2CCc3c(c(C(=O)N4CCCC4)nn3Cc3ccccc3)C2)c1 | i
c1cc2c(cc1CNc1nc(C3CCCC3)nc3c1CNC3)OCO2 | i
COCCCNC(=O)CN1C(=O)/C(=C\c2ccc(Cl)cc2)Sc2ccccc21 | i
O=C(Nc1ccc2nsnc2c1)N1CCCCCC1 | i
O=C(CSc1nc2ccccc2c(=O)[nH]1)Nc1ccc(Cl)cc1 | i
CCC(=O)Nc1cccc(Oc2ccc3c(c2)C(=O)N(c2ccc(OC)cc2)C3=O)c1 | i
Cc1c[nH]c(CNC(=O)C(C)(C)NC(=O)c2cccs2)c(C)c1=O | i
C/C(O)=C1/C(=O)NC2(C)CC1c1cc([N+](=O)[O-])ccc1O2 (stereo not given) | i
O=S(=O)(Cc1noc([C@@H]2C[C@@H](O)CN2Cc2cc3ccccc3o2)n1)c1ccc(F)cc1 | i
O=C(Nc1ccnn1C1CCN(Cc2cccc(-c3ccco3)c2)CC1)c1ccccc1 | i
CCOc1cc(C=C2C(=O)OC(C)(C(C)(C)C)OC2=O)cc(I)c1O (stereo not given) | i
O=C(Nc1cnns1)c1cccc(CN2CCN(CC3CCCO3)CC2)c1 (stereo not given) | i
CO[C@H]1[C@H](NC(=O)Cc2cccs2)c2ccccc2C12CCN(CC#Cc1ccccc1)CC2 | i
O=C(Nc1cccc(-c2nc3ccccc3[nH]2)c1)c1ccccc1 | i
O=c1c(-c2cccc(Cl)c2)c(C(F)(F)F)oc2c(CN3CCOCC3)c(O)ccc12 | i
CCN(CC)S(=O)(=O)c1ccc(C)cc1 | i
CCC(CNC1CCN(c2ccccc2C)CC1)N1CCN(C)CC1 (stereo not given) | i
CC1NC(=O)NC1CCCCC(=O)O (stereo not given) | 46%*
COc1ccc(OC)c(C=Nc2ccc(S(N)(=O)=O)cc2)c1 | i
COc1ncccc1-c1ccc(CN2CCCC2)cc1 | i
CC1=NN(c2ccccc2)C(=O)/C1=C/c1cccc(Br)c1 | i
CCN1C(=O)C(O)(CC(=O)c2ccc(OC)c(OC)c2)c2ccccc21 (stereo not given) | i
SMILES | ST2 inh
Cc1cc(Br)ccc1NS(=O)(=O)c1ccc2[nH]c(=O)c(=O)[nH]c2c1 | i
COc1cccc(NC(=O)CSc2nnc(Cc3ccccc3)n2C)c1 | 40%*
CN1C[C@@H](NC(=O)Nc2ccccc2)C[C@H]1c1nc(-c2ccc(F)cc2)no1 | i
CC1(C)[C@H]2CC=C(CN3CCN(c4ccc([N+](=O)[O-])cc4)CC3)[C@@H]1C2 | 42%*
COc1cc(C2C(C#N)=C(N)Oc3n[nH]c(-c4ccccc4)c32)ccc1O (stereo not given) | i
O=C(O)COc1ccc(NC(=O)C2CCCCC2)cc1 | i
Cc1nc2sc(-c3ccccc3)cc2c(=O)[nH]1 | i
O=C1N=c2ccc(Br)cc2=C1c1sc(Nc2cccc(C(F)(F)F)c2)nc1O | i
O=C(CN1C(=O)/C(=C/c2ccccc2F)Sc2ccccc21)NC1CCCCCC1 | i
O=C(C(=O)N1CCC(c2[nH]ncc2-c2ccccc2)CC1)c1cccnc1 | i
CCCCN(CC)S(=O)(=O)c1c(C)[nH]c(=O)[nH]c1=O | i
CC(=O)c1ccc(NC(=O)O[C@@H]2CO[C@H]3[C@@H]2OC[C@@H]3NC(=O)Nc2cccc(C#N)c2)cc1 | i
COCc1cn(C2CCN(C(=O)NC3CCCC3)CC2)nn1 | i
CC(C)CC(=O)Nc1nnc(COc2ccccc2Cl)s1 | i
COc1ccc2cc3cc(C(=O)Nc4ccc(F)cc4F)sc3nc2c1 | 35%*
Cc1sc2c(c1C)c(=O)n(Cc1ccccc1)c(=O)n2CC(=O)Nc1cccc(Cl)c1 | i
COc1ccc(C2C(C#N)=C(N)Oc3n[nH]c(C)c32)cc1OCc1ccccc1 (stereo not given) | i
Cc1ccc(S(=O)(=O)N2CCN(c3ccc([N+](=O)[O-])c(N4CCOCC4)c3)CC2)cc1 | i
O=C(c1ccc2nc3ccccc3c(=O)n2c1)N1CCN(Cc2ccc3c(c2)OCO3)CC1 | i
COCCOC(=O)C1=C(C)NC2=C(C(=O)CC(c3ccccc3)C2)C1c1ccc(OC)cc1 (stereo not given) | i
CC(=O)Cc1nsc(Nc2ccc(F)c(Cl)c2)n1 | i
CC(=O)Nc1ccc(C(=O)Nc2ccc(Cl)c(Cl)c2)cc1 | i
Cc1ccc(N(C(=O)c2ccc(C(C)(C)C)cc2)C2C=CS(=O)(=O)C2)cc1 (stereo not given) | i
COc1ccc(S(=O)(=O)Nc2ccc(S(=O)(=O)Nc3cc(OC)ccc3OC)cc2)cc1 | 49%*
O=C(O)c1ccc2c(c1)N(Cc1ccc(F)cc1)C(=O)c1ccccc1S2 | i

Bioassay records: PubChem BioAssay, Paczesny and Yang Labs, IUPUI and University of Michigan
